Test results from PubChem BioAssay (NCATS).
Records with an inconclusive call do not appear. Activity calls are given as the source filed them. Unless noted, calls come from the whole dose curve; as a rule, active = well fitted curve in the direction sought with a large enough effect; inconclusive = small, poorly fitted or top-dose-only effect, or another doubt; inactive = no such curve, though single readings can be large; an effect the other way counts as inactive or inconclusive.

Tests used:
[1] = Counterscreen for APE1 Inhibitors: Fluorescent Dye Displacement Validation Assay (AID 1707);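 note: plate controls were ThO with dsDNA and no compound for no effect and ThO without dsDNA for full effect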
In short: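 Signal: ThO fluorescence (ex 480 nm/em 540 nm) on binding 50 nM dsDNA; displacement by test compound reduces it. Conditions: 250 nM dye, 50 mM Tris-HCl pH7.5, 2 mM MgCl2, 50mM NaCl, 0.01% Tween-20.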

[2] = qHTS for differential inhibitors of proliferation of Plasmodium falciparum line 7G8 (AID 1815);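 note: parasite growth measured after three days of incubation; plate controls were vehicle wells for no effect and reference inhibitor wells for full effect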
[3] = qHTS for differential inhibitors of proliferation of Plasmodium falciparum line GB4 (AID 1816); settings: Potency: Plasmodium falciparum GB4 proliferation inhibition;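 note: parasite growth measured after 72 h incubation; 0% = vehicle DMSO and -100% = reference inhibitor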
[4] = qHTS for differential inhibitors of proliferation of Plasmodium falciparum line 3D7 (AID 1876);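 note: parasite growth measured after three days of culture; 0% = vehicle wells and -100% = reference inhibitor wells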
[5] = qHTS for differential inhibitors of proliferation of Plasmodium falciparum line D10 (AID 1877);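 note: parasites grown with compound for 72 h before DNA staining; plate controls were vehicle wells for no effect and reference inhibitor wells for full effect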
[6] = qHTS for differential inhibitors of proliferation of Plasmodium falciparum line Dd2 (AID 1882); settings: Potency: Plasmodium falciparum Dd2 proliferation inhibition;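 note: series mostly up to about 29 µM; plate controls were DMSO vehicle for no effect and 0.29 µM artemisinin for full effect; nearly all actives have a fitted effect of over 65% in size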
In short: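 SYBR Green DNA fluorescence (ex 485, em 535 nm) after overnight lysis quantifies parasite growth; compound exposure lasted 72 h at 37 C on infected red cells at 2.5% hematocrit, 0.3% parasitemia (final). Artemisinin 0.29 uM and vehicle wells define normalization.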

[7] = qHTS for differential inhibitors of proliferation of Plasmodium falciparum line W2 (AID 1883); settings: Potency: Plasmodium falciparum W2 proliferation inhibition;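 note: parasites grown with compound for 72 h before lysis and staining; 0% = vehicle wells and -100% = control inhibitor wells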
[8] = qHTS for differential inhibitors of proliferation of Plasmodium falciparum line HB3 (AID 1886); settings: Potency: Plasmodium falciparum HB3 proliferation inhibition;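 note: parasites grown with compound for 72 h before SYBR Green readout; plate controls were vehicle for no effect and reference inhibitor for full effect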
[9] = molecular target: Ferritin light chain (Equus caballus) (UniProt P02791); test: qHTS Validation Assay for Identification of Novel General Anesthetics (AID 2323); note: series mostly up to about 77 µM; % is set by controls: 0 for no effect and ±100 for the full control effect
In short: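 Horse-spleen apoferritin (10 uM) in PBS with 50% saturated 1-aminoanthracene; compounds pin-transferred, 10 min at room temperature. Fluorescence read at 380/535 nm, normalized to free 1-AMA and 1-AMA/apoferritin values; four-parameter Hill fit.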

[10] = molecular target: ATP-dependent DNA helicase Q1 (Homo sapiens) (UniProt P46063); test: qHTS Validation Assay for Inhibitors of RecQ-Like Dna Helicase 1 (RECQ1) (AID 2353);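 note: plate controls were DMSO vehicle for no effect and enzyme-free control for full effect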
In short: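 RECQ1T1 50 nM; forked duplex (20 bp + 30-nt ss tails) 200 nM, ATP 2 mM final; pH 8.0, 2 mM MgCl2, 2.5 ug/ml poly(dI-dC); 15 min compound preincubation; discontinuous kinetic read over 2 h at RT.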

[11] = molecular target: RecQ-like DNA helicase BLM (Homo sapiens) (UniProt P54132); test: qHTS Validation Assay for Inhibitors of Bloom's syndrome helicase (BLM) (AID 2364);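 note: plate controls were DMSO vehicle for no effect and enzyme-free control for full effect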
In short: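 BLM 50 nM in 25 mM Tris-HCl pH 8.0, 5 mM NaCl, 2 mM MgCl2, 1 mM DTT, 0.01% Tween-20, 2.5 ug/ml poly(dI-dC); 15 min cpd preinc, RT. Start: 200 nM forked DNA + 2 mM ATP (final). TAMRA read, 2 reads 2 h apart.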

[12] = Validation screen for inhibitors of Lassa infection (AID 463096; calls by dose curve; note: % is set by controls: 0 for no effect and ±100 for the full control effect)
[13] = Validation screen for small molecules that induce DNA re-replication in MCF 10A normal breast cells (AID 463097); note: 0% is about no effect; nearly all actives have a fitted effect of over 60% in size
In short: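 MCF 10A cells exposed to compound 48 hr at 37 C, 5% CO2, then Hoechst-stained 40 min. Laser-scanning imaging of nuclear DNA content (405 nm ex, 500-530 nm em); re-replication scored as rise in nuclei with elevated fluorescence intensity.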

[14] = Quantitative high throughput screen for delayed death inhibitors of the malarial parasite plastid, 48 hour incubation (AID 488752); note: % is set by controls: 0 for no effect and ±100 for the full control effect; nearly all actives have a fitted effect of over 65% in size
In short: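 First, compound was pinned into RPMI 1640 medium containing 0.5% Albumax. Next, reporter-parasite-infected erythrocytes were added to 2% hematocrit and 0.1% parasitemia. After 48 h at 37 C under 5% CO2, luciferase detection reagent was added and luminescence read.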

[15] = molecular target: M-phase phosphoprotein 8 (Homo sapiens) (UniProt Q99549); test: qHTS Validation Assay for Inhibitors for MPP8 Chromodomain Interactions with Methylated Histone Tails (AID 488949); note: top concentration of the series differs between compounds; % is set by controls: 0 for no effect and ±100 for the full control effect; nearly all actives have a fitted effect of over 55% in size
In short: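 MPP8 (50 nM) was pre-bound to 50 nM biotinylated H3(1-18)K9me3 peptide in PBS pH 7.4 with 0.01% Tween-20. Compounds were then added for 30 min at room temperature, and complex disruption was read by AlphaScreen with streptavidin donor and nickel-chelate acceptor beads.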

[16] = molecular target: Transient receptor potential cation channel subfamily V member 1 (Homo sapiens) (UniProt Q8NER1); test: HTS Assay for Compounds that Act as Enhancers of the Vanilloid Receptor 1 (AID 488979); note: 0% is about no effect
In short: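 TRPV1-expressing cells loaded with Fluo-8 calcium dye; compounds added and calcium influx read kinetically for 3 min (agonist phase), then capsaicin at EC20 added and read 2 min more for enhancement. Fluorescence ex 480/em 520 nm.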

[17] = molecular target: Thyrotropin receptor (Homo sapiens) (UniProt P16473); test: qHTS Assay for Antagonists of the Thyroid Stimulating Hormone Receptor (AID 488980); note: series mostly up to about 58 µM; 0% is about no effect
In short: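 TSHR-transfected HEK293 cells (2000/well) in HEPES-buffered HBSS with 70 uM RO 20-1724 were stimulated with 4 nM TSH (EC80, final) in the presence of compound. cAMP was measured by HTRF competition after lysis and 30 min at RT.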

[18] = molecular target: Thyrotropin-releasing hormone receptor (Homo sapiens) (UniProt P34981); test: qHTS for Small Molecule Agonists and Allosteric Enhancers of Human TRH Receptor: Validation Screen for Agonists (AID 493127;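 active = calcium activation more than 3 SD above the typical response in the agonist read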;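 note: intracellular calcium rise by fluo-8 fluorescence before TRH EC20 addition; 0% is about no effect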); settings: TRH receptor agonist cell assay; at 2 µM; active compounds read high
In short: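 Compounds are added by online pintool to dye-loaded TRHR cells while fluorescence is recorded every second. A rise in calcium signal during the agonist read marks activation; a later 10 nM TRH addition (EC20) serves the separate enhancer mode.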

[19] = molecular target: Galactokinase (Homo sapiens) (UniProt P51570); test: qHTS Validation Assay for Inhibitors of Human Galactokinase (GALK) (AID 493189); note: 0% is about no effect
In short: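 GALK (5 nM) with 35 uM ATP and 100 uM galactose in HEPES pH 8.0 with MgCl2, NaCl, DTT and BSA. Reaction ran 1 h at room temperature. Residual ATP read by Kinase-Glo Plus luminescence.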

[20] = Validation screen for small molecules that induce DNA re-replication in SW480 colon adenocarcinoma cells (AID 504364); note: 0% is about no effect
In short: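 Image-based qHTS: compounds were incubated with SW480 cells for 48 hr, nuclei stained with Hoechst, and per-nucleus fluorescence intensity scanned to flag cells with excess DNA content.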

[21] = molecular target: Ubiquitin carboxyl-terminal hydrolase 1 (Homo sapiens) (UniProt O94782); test: Inhibitors of USP1/UAF1: Pilot qHTS (AID 504865);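 note: rhodamine fluorescence freed from ubiquitin-rhodamine substrate followed over time; top concentration of the series differs between compounds; % is set by controls: 0 for no effect and ±100 for the full control effect; nearly all actives have a fitted effect of over 35% in size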
In short: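 USP1/UAF1 complex at 1 nM preincubated 15 min at room temperature with compound, then Ub-Rho substrate added at 150 nM final. Fluorescence (480/540 nm) read kinetically in 50 mM HEPES pH 7.8, 0.5 mM EDTA, 1 mM TCEP, 0.1 mg/ml BSA, 0.01% Tween-20.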

[22] = molecular target: DNA dC->dU-editing enzyme APOBEC-3G (Homo sapiens) (UniProt Q9HC16); test: qHTS for inhibitors of Vif-A3G interactions: Validation (AID 588379); note: 0% is about no effect
In short: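 Yellow fluorescence (Ex 488, Em 500-530) of Vif-coexpressing HeLa A3G-eYFP cells, scanned by Acumen cytometer, reports blocked A3G degradation. Cells plated at 700/well overnight at 37 deg C before compound addition, then a further overnight compound incubation at 37 deg C.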

[23] = molecular target: Voltage-gated inwardly rectifying potassium channel KCNH2 (Homo sapiens) (UniProt Q12809); test: qHTS Assay for Small Molecule Inhibitors of the Human hERG Channel Activity (AID 588834);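 note: top concentration of the series differs between compounds; % is set by controls: 0 for no effect and ±100 for the full control effect; lower thallium flux fluorescence means stronger hERG block; nearly all actives have a fitted effect of over 50% in size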
In short: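 Thallium serves as surrogate for K+ influx through BacMam-delivered hERG in U2OS cells. Compounds are added for about 10 minutes after dye loading; stimulation buffer then starts flux, monitored kinetically on FDSS.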

[24] = tested on: Zika virus NS2B-NS3 protease; test: Primary screen GU AMC qHTS for Zika virus inhibitors (AID 1347154);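 note: 0% = no-inhibitor control and -100% = no-enzyme control; nearly all actives have a fitted effect of over 70% in size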
In short: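 Unlinked Zika NS2B hydrophilic domain/NS3 protease domain noncovalent complex (25 nM final) in 10 mM Tris-HCl pH 8.0, 0.01% Tween 20, with AMC peptide substrate. Fluorescence (ex 340, em 450 nm) change over 15 min, room temperature; percent inhibition fitted to 4-parameter Hill equation.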

[25] = Primary qHTS for small molecule stabilizers of the endoplasmic reticulum resident proteome: Secreted ER Calcium Modulated Protein (SERCaMP) assay (AID 1508630); note: % is set by controls: 0 for no effect and ±100 for the full control effect
In short: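 The SH-SY5Y reporter protocol was run at 3 concentrations up to 38.3 uM (primary) or 11 concentrations (follow-up): 16 h compound, 100 nM thapsigargin for 4 h, then extracellular luciferase luminescence.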

Sequence of DNA dC->dU-editing enzyme APOBEC-3G (Homo sapiens) (Q9HC16 whole entry, looked up): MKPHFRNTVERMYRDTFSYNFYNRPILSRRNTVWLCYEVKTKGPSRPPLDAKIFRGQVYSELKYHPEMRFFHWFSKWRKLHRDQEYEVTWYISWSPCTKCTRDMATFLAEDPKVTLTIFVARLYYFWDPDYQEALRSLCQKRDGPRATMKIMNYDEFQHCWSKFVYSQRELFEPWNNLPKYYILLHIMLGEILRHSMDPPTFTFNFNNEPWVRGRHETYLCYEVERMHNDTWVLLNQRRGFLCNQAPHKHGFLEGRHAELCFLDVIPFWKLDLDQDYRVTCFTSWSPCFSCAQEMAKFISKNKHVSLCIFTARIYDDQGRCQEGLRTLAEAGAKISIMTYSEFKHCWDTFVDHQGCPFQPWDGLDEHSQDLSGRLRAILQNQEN
Sequence of Voltage-gated inwardly rectifying potassium channel KCNH2 (Homo sapiens) (Q12809 whole entry, looked up): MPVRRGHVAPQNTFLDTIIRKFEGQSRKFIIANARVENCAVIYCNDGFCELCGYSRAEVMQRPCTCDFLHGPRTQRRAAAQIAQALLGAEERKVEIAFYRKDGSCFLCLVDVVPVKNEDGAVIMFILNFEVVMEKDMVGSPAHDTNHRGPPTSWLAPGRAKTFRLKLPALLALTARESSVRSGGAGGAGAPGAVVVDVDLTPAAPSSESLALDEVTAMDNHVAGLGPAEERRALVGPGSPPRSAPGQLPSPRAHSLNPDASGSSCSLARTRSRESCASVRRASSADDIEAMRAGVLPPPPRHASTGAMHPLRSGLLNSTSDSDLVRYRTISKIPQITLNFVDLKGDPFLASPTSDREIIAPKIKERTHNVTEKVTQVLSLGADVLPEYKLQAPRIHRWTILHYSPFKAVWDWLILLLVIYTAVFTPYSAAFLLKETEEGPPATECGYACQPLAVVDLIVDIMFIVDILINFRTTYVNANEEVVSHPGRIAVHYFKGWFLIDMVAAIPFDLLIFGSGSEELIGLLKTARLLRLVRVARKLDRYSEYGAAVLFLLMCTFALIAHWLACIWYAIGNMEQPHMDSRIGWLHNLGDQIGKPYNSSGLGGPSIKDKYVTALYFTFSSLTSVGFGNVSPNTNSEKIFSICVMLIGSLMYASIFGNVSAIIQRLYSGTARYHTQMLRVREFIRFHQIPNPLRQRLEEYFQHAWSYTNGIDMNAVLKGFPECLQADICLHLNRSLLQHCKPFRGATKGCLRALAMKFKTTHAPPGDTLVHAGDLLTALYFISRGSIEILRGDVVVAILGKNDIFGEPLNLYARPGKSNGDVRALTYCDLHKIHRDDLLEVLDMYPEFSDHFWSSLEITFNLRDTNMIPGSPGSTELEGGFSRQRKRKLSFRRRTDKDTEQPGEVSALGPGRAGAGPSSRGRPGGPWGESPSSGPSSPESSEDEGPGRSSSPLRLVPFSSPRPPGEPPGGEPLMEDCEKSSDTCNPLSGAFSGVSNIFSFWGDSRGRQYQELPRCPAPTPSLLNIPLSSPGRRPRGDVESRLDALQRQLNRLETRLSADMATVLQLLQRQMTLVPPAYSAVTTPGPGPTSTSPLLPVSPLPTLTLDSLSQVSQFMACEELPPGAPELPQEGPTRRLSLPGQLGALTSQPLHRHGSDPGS
Sequence of Ubiquitin carboxyl-terminal hydrolase 1 (Homo sapiens) (O94782 whole entry, looked up): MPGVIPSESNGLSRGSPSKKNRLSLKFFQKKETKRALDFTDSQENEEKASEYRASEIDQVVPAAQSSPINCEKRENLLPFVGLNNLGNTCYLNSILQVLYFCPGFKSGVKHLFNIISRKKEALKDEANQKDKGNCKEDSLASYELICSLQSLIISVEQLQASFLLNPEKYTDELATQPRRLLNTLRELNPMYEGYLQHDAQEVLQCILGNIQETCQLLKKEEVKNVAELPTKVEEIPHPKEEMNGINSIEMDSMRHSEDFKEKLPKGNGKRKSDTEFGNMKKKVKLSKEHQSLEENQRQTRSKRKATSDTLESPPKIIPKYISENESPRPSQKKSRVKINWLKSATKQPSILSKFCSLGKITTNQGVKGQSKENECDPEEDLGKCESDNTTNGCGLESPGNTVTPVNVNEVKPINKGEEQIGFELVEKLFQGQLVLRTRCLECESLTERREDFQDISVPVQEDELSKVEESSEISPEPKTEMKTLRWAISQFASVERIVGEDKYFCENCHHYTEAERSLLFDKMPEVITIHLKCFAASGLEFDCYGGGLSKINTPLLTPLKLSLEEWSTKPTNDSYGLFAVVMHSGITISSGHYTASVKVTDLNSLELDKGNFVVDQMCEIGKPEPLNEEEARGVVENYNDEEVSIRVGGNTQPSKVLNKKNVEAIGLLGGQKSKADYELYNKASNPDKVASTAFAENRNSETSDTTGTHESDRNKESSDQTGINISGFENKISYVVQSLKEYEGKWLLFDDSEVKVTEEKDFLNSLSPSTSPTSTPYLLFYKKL
Sequence of RecQ-like DNA helicase BLM (Homo sapiens) (P54132 whole entry, looked up): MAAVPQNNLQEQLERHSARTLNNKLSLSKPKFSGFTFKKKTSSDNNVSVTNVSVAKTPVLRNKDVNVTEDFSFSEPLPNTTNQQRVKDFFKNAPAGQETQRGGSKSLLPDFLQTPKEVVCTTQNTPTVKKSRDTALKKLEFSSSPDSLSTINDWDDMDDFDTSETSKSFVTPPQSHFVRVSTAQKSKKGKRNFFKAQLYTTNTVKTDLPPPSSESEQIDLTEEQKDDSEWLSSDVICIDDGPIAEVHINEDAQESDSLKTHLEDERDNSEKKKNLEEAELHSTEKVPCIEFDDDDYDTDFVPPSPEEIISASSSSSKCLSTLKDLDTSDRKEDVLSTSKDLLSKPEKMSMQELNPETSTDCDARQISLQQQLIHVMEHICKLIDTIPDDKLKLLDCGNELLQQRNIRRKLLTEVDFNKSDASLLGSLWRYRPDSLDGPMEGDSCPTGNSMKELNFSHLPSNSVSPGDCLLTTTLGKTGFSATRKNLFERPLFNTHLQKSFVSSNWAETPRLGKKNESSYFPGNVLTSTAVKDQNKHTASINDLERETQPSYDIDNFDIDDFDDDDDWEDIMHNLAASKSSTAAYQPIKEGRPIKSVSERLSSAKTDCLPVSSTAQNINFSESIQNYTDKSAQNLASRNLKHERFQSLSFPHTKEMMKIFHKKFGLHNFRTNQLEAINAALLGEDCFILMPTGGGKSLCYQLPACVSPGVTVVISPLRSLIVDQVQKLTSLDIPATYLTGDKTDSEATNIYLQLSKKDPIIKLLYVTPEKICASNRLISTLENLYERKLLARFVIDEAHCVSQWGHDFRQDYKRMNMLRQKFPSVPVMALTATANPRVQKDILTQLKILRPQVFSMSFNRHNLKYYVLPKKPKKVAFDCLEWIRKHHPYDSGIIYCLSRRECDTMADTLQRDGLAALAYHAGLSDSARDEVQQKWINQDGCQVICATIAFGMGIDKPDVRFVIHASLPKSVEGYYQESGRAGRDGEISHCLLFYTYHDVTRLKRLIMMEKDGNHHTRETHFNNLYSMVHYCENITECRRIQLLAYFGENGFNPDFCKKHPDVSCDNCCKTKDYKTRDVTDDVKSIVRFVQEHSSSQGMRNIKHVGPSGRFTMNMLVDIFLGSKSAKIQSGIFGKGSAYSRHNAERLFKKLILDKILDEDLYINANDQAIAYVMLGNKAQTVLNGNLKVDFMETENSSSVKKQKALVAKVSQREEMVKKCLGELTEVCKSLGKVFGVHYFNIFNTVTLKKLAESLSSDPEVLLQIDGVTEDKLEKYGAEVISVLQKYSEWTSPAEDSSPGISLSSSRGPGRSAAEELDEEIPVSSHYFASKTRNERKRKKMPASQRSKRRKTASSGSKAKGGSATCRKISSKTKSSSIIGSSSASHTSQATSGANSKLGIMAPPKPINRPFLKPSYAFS
Sequence of Thyrotropin receptor (Homo sapiens) (P16473 whole entry, looked up): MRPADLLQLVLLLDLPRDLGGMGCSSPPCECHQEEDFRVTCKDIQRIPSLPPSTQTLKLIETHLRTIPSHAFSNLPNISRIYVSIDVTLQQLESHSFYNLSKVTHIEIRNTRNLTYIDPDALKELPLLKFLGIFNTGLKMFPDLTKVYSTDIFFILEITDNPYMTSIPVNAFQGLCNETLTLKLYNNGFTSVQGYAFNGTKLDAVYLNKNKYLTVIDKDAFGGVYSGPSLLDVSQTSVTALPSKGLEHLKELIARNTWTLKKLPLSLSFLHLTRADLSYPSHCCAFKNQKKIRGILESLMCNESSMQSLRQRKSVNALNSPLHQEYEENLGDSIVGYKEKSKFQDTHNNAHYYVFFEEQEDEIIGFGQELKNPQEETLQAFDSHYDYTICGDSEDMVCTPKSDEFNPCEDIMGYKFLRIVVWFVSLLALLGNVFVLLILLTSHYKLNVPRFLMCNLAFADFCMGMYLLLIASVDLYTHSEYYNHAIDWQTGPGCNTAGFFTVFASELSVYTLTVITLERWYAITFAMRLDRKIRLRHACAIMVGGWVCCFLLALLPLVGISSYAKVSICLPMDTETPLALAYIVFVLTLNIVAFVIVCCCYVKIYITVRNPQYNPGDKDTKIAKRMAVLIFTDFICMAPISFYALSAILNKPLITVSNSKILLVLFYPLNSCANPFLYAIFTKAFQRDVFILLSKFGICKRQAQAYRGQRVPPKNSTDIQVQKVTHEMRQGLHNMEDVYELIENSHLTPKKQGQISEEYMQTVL
Sequence of Ferritin light chain (Equus caballus) (P02791 2-175 limits assumed): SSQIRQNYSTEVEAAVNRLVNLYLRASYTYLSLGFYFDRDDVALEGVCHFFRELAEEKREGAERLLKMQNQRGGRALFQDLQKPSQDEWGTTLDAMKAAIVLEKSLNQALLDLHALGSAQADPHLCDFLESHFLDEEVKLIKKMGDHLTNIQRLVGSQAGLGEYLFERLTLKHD
Sequence of Galactokinase (Homo sapiens) (P51570 whole entry, looked up): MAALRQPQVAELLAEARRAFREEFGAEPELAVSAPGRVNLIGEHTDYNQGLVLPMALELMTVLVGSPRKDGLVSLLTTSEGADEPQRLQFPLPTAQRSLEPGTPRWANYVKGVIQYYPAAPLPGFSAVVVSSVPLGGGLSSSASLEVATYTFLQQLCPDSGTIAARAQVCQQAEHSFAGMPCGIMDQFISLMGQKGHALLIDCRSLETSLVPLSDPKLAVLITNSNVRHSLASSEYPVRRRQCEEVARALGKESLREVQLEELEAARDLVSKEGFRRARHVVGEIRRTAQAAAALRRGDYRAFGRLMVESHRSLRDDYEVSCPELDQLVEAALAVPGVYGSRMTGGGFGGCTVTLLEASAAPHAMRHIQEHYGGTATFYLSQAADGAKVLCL

N[C@H](CCCCCP(=O)(O)O)C(=O)O
inactive: Potency [1] | Potency [2] | Potency [3] | Potency [4] | Potency [5] | Potency [6] | Potency [7] | Potency [8] | outcome [9] | Potency [10] | Potency [11] | Potency [12] | Potency [13] | Potency [14] | Potency [15] | outcome [16] | outcome [17] | activation [18] -0.125% | outcome [19] | Potency [20] | Potency [21] | Potency [22] | Potency [23] | Potency [24] | Potency [25]
